Source: PubChem (several laboratories)
Hits are enriched below; roughly 4.8% of the tested compounds scored in any of these assays.
hcDAF-12 act = H. contortus DAF-12 activation, primary screen; HEK293 hcDAF-12 lit1-tk-luc reporter, luminescence; 0% DMSO, 100% Δ7-dafachronic acid; activation, % at 6.8 µM; actives 1.4% (n = 370,000);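 active = activation above the mean of all tested compounds plus 3 SD, cut at about 5.5% in these data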;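 note: 100% = response to 3 µM Δ7-dafachronic acid high control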
hgDAF12 agonist = hgDAF-12 agonism, primary luciferase screen. HEK293 GAL4-hgDAF12 UAS-luciferase reporter, agonist luminescence; normalized to butyrate control. activation, % at 6.8 µM. actives 1.8% (n = 370,000). AID 687014;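 active = activation above a cutoff set at the mean of all screened compounds plus 3 SD, cut at about 10% in these data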;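 note: 0% = DMSO wells and 100% = sodium butyrate wells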
ssDAF-12 act = activates DAF-12 receptor from parasite S. stercoralis; HEK293 ssDAF-12/GRIP1 lit1-tk-luc reporter, luminescence; % of 3 µM dafachronic acid response; actives 1% (n = 370,000); activation, % at 6.8 µM;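 active = activation above the mean over all tested compounds plus 3 SD, cut at about 0.9% in these data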;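 note: 0% = DMSO-only wells and 100% = 3 µM delta7-dafachronic acid wells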
NR1D1 modulator = Rev-erb alpha (human) modulation. activity, % at 10 µM. Rev-erbα–FITC-DNA binding, fluorescence polarization, 90 min. actives 0.79% (n = 370,000);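 active = activity above about 14%, limit read from the data; passing the limit was not always enough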;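 note: 0% = DMSO wells with 35 nM protein and 100% = DMSO wells with 750 nM protein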
DAX1 inh-1 = inhibitors of DAX1 repression of SF-1 activated StAR promoter; inhibition, % at 6.8 µM; HEK293T StAR-luciferase reporter, SF-1/DAX-1 repression relief; actives 1.1% (n = 370,000);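 active = inhibition above the mean over all tested compounds plus 3 SD, cut at about 3.6% in these data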;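 note: 0% = DAX-1 cells with DMSO and 100% = cells lacking DAX-1 with DMSO; higher inhibition means more luminescence from relief of DAX-1 repression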
DAX1 inh-2 = inhibitors of human orphan nuclear receptor DAX1 (NR0B1); HEK293 Gal4-DAX1 luciferase reporter, luminescence; inhibition, % at 6.75 µM; P51843; actives 0.99% (n = 340,000);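 active = inhibition above the mean over all tested compounds plus 3 SD, cut at about 4.2% in these data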;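 note: 0% = DAX1-transfected cells with DMSO and 100% = empty-vector control cells with DMSO; inhibition shows as a rise in luminescence from relieved DAX1 repression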
Target sequence (P51843 207-470 limits assumed): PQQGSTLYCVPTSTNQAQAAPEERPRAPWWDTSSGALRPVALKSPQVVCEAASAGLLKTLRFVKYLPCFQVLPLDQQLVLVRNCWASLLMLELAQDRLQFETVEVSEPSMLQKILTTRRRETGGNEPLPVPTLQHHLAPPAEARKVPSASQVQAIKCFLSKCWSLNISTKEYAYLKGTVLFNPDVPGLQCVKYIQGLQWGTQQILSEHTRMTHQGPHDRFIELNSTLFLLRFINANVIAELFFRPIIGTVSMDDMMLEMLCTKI
* hit, by the source's call; · = not tested or not shown.

SMILES	hcDAF-12 act	hgDAF12 agonist	ssDAF-12 act	NR1D1 modulator	DAX1 inh-1	DAX1 inh-2
Cn1ncc2c(Nc3ccc4ccccc4c3)ncnc21	2	12*	-2	1	2	2
CCC(C(=O)NC(C)(C)C)N(C(=O)Cn1nnc(-c2ccccc2F)n1)c1cccc2c1CCCC2 (stereo unspecified)	0	-2	-1	-4	1	4.3*
Cc1ccc(-n2c(CSc3nc(C)cc(C)n3)nnc2SCC(=O)NCc2ccco2)cc1	5.6*	4	0.9*	-2	1	0
O=C1[C@@H](CCc2ccccc2)[C@@H]2c3ccccc3C=NN2[C@@H]2c3ccccc3C=NN12	2	3	-1	5	0	·
CCCCn1c(N)c(N(CC(C)C)C(=O)CCCn2c(=O)oc3ccccc32)c(=O)[nH]c1=O	-1	1	-1	-4	0	4.3*
O=C(/C=C/c1ccco1)Nc1ccccn1	4	13*	0	-1	1	-1
CS(=O)(=O)Nc1ccc(-c2cnc3cccnn23)cc1	1	12*	-1	4	-1	·
C/C(=N\NC(=O)c1ccoc1C)c1cccc2ccccc12	3	13*	0	-5	1	0
O=C(COc1ccc(CO)cc1Cl)Nc1ccc(F)cc1	5	11*	1	-6	3	0
S=c1[nH]nc(-c2ccco2)n1-c1ccccc1Cl	1	3	0	1	4.3*	-1
CCCCn1c(N)c(N(CC)C(=O)C(c2ccccc2)c2ccccc2)c(=O)[nH]c1=O	1	-4	-1	0	1	4.9*
O=[N+]([O-])c1ccc(N=Cc2ccc(Br)c([N+](=O)[O-])c2)cc1	0	-2	-1	-3	0	3
Cc1ccnc2nc(C(=O)Nc3nc4ccccc4s3)nn12	6.3*	13*	1.0*	0	4.3*	2
Clc1cccc(-c2nc3c4ccccc4ccn3c2Cc2ccsc2)c1	6.0*	10	3.3*	-2	2	·
O=C(CSc1nnc(-c2cccnc2)n1-c1ccc(Cl)cc1)c1ccc2ccccc2c1	-2	1	-1	-5	0	·
CC(=O)c1ccc(Cc2ccc(C(C)=O)cc2)cc1	-2	2	-2	-4	0	-2
COC(=O)[C@]12C[C@H](CC(=O)NCCC(C)C)C(=O)N(Cc3ccc4c(c3)OCO4)C1=C[C@H](C(C)(C)C)O[C@@H]2C	0	-1	-1	2	0	·
COC[C@H]1CCCN1c1ccc2c(c1)OCCCN(C1CC1)S2(=O)=O	-2	0	-1	-4	1	·
COc1cc(NC(=O)CSc2nc(C)cc(=O)[nH]2)cc(OC)c1	-3	-1	-2	-8	-1	·
COC(=O)[C@]12C[C@H](CC(=O)NCc3ccccc3)C(=O)N(Cc3cccc4ccccc34)C1=C[C@H](C(C)(C)C)O[C@@H]2C	-2	0	-1	-1	-1	·
CCOC(=O)C1CCCN(C(=O)c2ccc3oc(Cc4ccccc4)nc3c2)C1 (stereo unspecified)	3	11*	0	-1	3	2
O=C(COC(=O)c1ccco1)c1ccc2ccccc2c1	2	1	-1	0	0	0
COc1ccc(NC(=O)CN2C(=O)NC(C)(c3ccc(C)cc3)C2=O)c([N+](=O)[O-])c1 (stereo unspecified)	-1	0	-1	2	-1	0
O=C1CCC[C@H]2[C@@H](Cc3ccccc3)[C@@H](O)CC[C@]23CCCN13	-1	0	-1	0	·	·
O=C(Nc1ccccc1Cl)c1cc(=O)c2ccccc2o1	0	10	-1	5	1	2
SMILES	hcDAF-12 act	hgDAF12 agonist	ssDAF-12 act	NR1D1 modulator	DAX1 inh-1	DAX1 inh-2
CN(CC(=O)NCc1ccccc1Cl)S(=O)(=O)c1ccc2c(c1)n(C)c(=O)c(=O)n2C	5.6*	1	-1	-5	0	0
COc1ccc(C(=O)OCCc2ccc(O)cc2)cc1	3	12*	0	0	1	2
CC(C)(C)c1cc(NC(=O)C2CCCO2)no1 (stereo unspecified)	2	8	1.4*	-2	1	1
C/C(=N\NC(=O)c1cc(O)ccc1O)c1cccc(NC(=O)c2ccc(Cl)cc2)c1	-1	6	-1	2	3	1
Fc1ccc(-c2nc3c4ccccc4ccn3c2Cc2cccc(Cl)c2)cc1	5.9*	4	1	-1	2	·
CCCC1(c2ccccc2)NC(=O)N(CC(=O)Nc2cc(C)on2)C1=O (stereo unspecified)	-2	1	-1	0	0	-1
Cc1ccc(-c2nn(-c3ccccc3)cc2C(N)=O)o1	2	3	-1	-2	1	0
COc1ccc(C2=NOC(C(=O)NCc3ccco3)C2)cc1 (stereo unspecified)	2	12*	-1	-4	-2	-1
COCC(=O)N1CCC(C(=O)NC2CCCc3ccccc32)CC1 (stereo unspecified)	6	0	-1	8	0	·
Cc1ccccc1OCC(=O)Nc1sc2c(c1C#N)CC(C)(C)NC2(C)C	-3	-4	-1	-1	0	-1
O=C(C1CCCN1S(=O)(=O)c1cccc2ccccc12)N1CCN(c2ccccc2)CC1 (stereo unspecified)	-3	-4	2.5*	-1	0	·
O=C(c1cc(-c2ccc(F)cc2)on1)N1CCCCCC1	2	12*	0	-2	2	3
N=C(N)SCc1cn2ccccc2n1	2	1	-1	4	1	0
Nc1ncnc2nc(SCCOc3ccc(Cl)cc3)[nH]c12	0	0	-1	-5	0	0
COc1ccc(Cc2nnc(SCC(=O)Nc3nc(C)cs3)o2)cc1	-1	0	1.0*	-1	0	1
CCc1c(C)nc2cc(-c3cccc(Br)c3)[nH]n2c1=O	6.4*	7	1.0*	-7	1	2
c1ccc(-c2nccc3ccccc23)cc1	0	0	-1	0	0	-3
O=C(Nc1ccc(OCc2ccccc2)cc1)c1cccs1	2	9	-1	3	2	5.1*
COc1ccc(C(=O)Oc2ccc(/C=N/Nc3ccc(Cl)c(C(=O)O)c3)cc2OC)cc1	-1	0	0	-7	1	0
CCn1c(SCC(=O)N2CC(C)OC(C)C2)nc2c([nH]c3ccccc32)c1=O (stereo unspecified)	6.5*	1	0	-2	0	1
O=S(=O)(c1c(Cl)sc(Cl)c1Br)N1CCCC1	-1	-1	1.5*	1	0	0
O=c1c2ccccc2[nH]n1[C@@H](Cc1ccccc1)Cn1cc(-c2ccc(-c3ccccc3)cc2)nn1	-3	3	-2	-2	0	·
